According to the supplement of paper PMC6555819:

How the values were obtained:
Experiment in all cases: PBM binding z-score (relative to random genomic background probes); higher = stronger binding; sequences stand for … in GC…GCGATTGACAGCGTAGAATGAAGG
[1] = system: FXR:RXRa (NR concentration 270 nM, RXRa partner concentration 90 nM)
Outline: (§1)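 Scanned fluorescence from custom Agilent 4×180K protein-binding microarrays was regression-normalized. Binding z-scores use random background probes as reference. Ligand-free nuclear receptor dimers were incubated on the arrays for 1 h and detected with antibodies against each partner (one per run).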

[2] = system: LXRa:RXRa (NR concentration 270 nM, RXRa partner concentration 90 nM)
Outline: as §1

[3] = system: LXRa homodimer (NR concentration 270 nM)
Outline: as §1

[4] = system: LXRb:RXRa (NR concentration 270 nM, RXRa partner concentration 90 nM)
Outline: as §1

[5] = system: LXRb homodimer (NR concentration 270 nM)
Outline: as §1

[6] = system: PPARa:RXRa (NR concentration 270 nM, RXRa partner concentration 90 nM)
Outline: as §1

[7] = system: PPARg:RXRa (NR concentration 180 nM, RXRa partner concentration 90 nM)
Outline: as §1

[8] = system: PPARg:RXRa 270nM:90nM, anti-RXR (NR concentration 270 nM, RXRa partner concentration 90 nM)
Outline: as §1

[9] = system: PPARg:RXRa 30nM:10nM, anti-RXR (NR concentration 30 nM, RXRa partner concentration 10 nM)
Outline: as §1

[10] = system: PPARg:RXRa 90nM:30nM, anti-RXR (NR concentration 90 nM, RXRa partner concentration 30 nM)
Outline: as §1

[11] = system: PPARg:RXRa DBDmut IVT, anti-RXR (DBD mutation: RXRa K156A/R161A, NR concentration 270 nM, RXRa partner concentration 90 nM)
Outline: as §1

[12] = system: PPARg:RXRa IVT, anti-PPARg (NR concentration 270 nM, RXRa partner concentration 90 nM)
Outline: as §1

[13] = system: PPARg DBDmut:RXRa IVT, anti-PPARg (DBD mutation: PPARg1 K132A/R137A, NR concentration 270 nM, RXRa partner concentration 90 nM)
Outline: as §1

[14] = system: PPARg DBDmut IVT, anti-PPARg (DBD mutation: PPARg1 K132A/R137A, NR concentration 270 nM)
Outline: as §1

[15] = system: PPARg homodimer (NR concentration 180 nM)
Outline: as §1

[16] = system: PXR:RXRa (NR concentration 270 nM, RXRa partner concentration 90 nM)
Outline: as §1

[17] = system: PXR homodimer (NR concentration 270 nM)
Outline: as §1

[18] = system: RARa:RXR (NR concentration 270 nM, RXRa partner concentration 90 nM)
Outline: as §1

[19] = system: RARa homodimer (NR concentration 270 nM)
Outline: as §1

[20] = system: RARb:RXRa (NR concentration 270 nM, RXRa partner concentration 90 nM)
Outline: as §1

CAAACTAGCTCAAAGGTCAAAGTCGAGCCAACCA
PBM binding z-score [1]: 5.95
PBM binding z-score [2]: 5.85
PBM binding z-score [3]: 4.59
PBM binding z-score [4]: 5.66
PBM binding z-score [5]: 2.54
PBM binding z-score [6]: 6.14
PBM binding z-score [7]: 9.32
PBM binding z-score [8]: 8.51
PBM binding z-score [9]: 8.32
PBM binding z-score [10]: 9.43
PBM binding z-score [11]: 1.24
PBM binding z-score [12]: 4.54
PBM binding z-score [13]: 0.599
PBM binding z-score [14]: 0.63
PBM binding z-score [15]: 4.6
PBM binding z-score [16]: 5.37
PBM binding z-score [17]: 1.71
PBM binding z-score [18]: 6.39
PBM binding z-score [19]: 2.49
PBM binding z-score [20]: 4.76

AGTCAAAGTTCAGGACGAGGTAACGTAAAGCACG
PBM binding z-score [1]: 3.82
PBM binding z-score [2]: 3.74
PBM binding z-score [3]: 0.999
PBM binding z-score [4]: 1.93
PBM binding z-score [5]: 0.286
PBM binding z-score [6]: 3.46
PBM binding z-score [7]: 4.47
PBM binding z-score [8]: 4.95
PBM binding z-score [9]: 2.17
PBM binding z-score [10]: 3.94
PBM binding z-score [11]: -0.443
PBM binding z-score [12]: 2.06
PBM binding z-score [13]: 0.129
PBM binding z-score [14]: 0.321
PBM binding z-score [15]: 1.91
PBM binding z-score [16]: 2.94
PBM binding z-score [17]: 0.827
PBM binding z-score [18]: 2.8
PBM binding z-score [19]: 0.702
PBM binding z-score [20]: 4.26

CCTACTGGGCCAAAGGTCATTGGTTCCAATGCTC
PBM binding z-score [1]: 5.06
PBM binding z-score [2]: 5.15
PBM binding z-score [3]: 4.28
PBM binding z-score [4]: 4.94
PBM binding z-score [5]: 0.631
PBM binding z-score [6]: 6.49
PBM binding z-score [7]: 11.6
PBM binding z-score [8]: 9.63
PBM binding z-score [9]: 10.5
PBM binding z-score [10]: 10.3
PBM binding z-score [11]: 5.02
PBM binding z-score [12]: 6.55
PBM binding z-score [13]: 0.0482
PBM binding z-score [14]: -0.387
PBM binding z-score [15]: 2.89
PBM binding z-score [16]: 5.41
PBM binding z-score [17]: 2.21
PBM binding z-score [18]: 6.04
PBM binding z-score [19]: 0.819
PBM binding z-score [20]: 4.51

TCATATAGGTAAACAGGTGAGAGTCCGTAAGTTA
PBM binding z-score [1]: 0.963
PBM binding z-score [2]: 0.822
PBM binding z-score [3]: 0.145
PBM binding z-score [4]: 0.682
PBM binding z-score [5]: 0.166
PBM binding z-score [6]: 2.04
PBM binding z-score [7]: 2.39
PBM binding z-score [8]: 3.16
PBM binding z-score [9]: 3.77
PBM binding z-score [10]: 3.41
PBM binding z-score [11]: 4.89
PBM binding z-score [12]: 4.22
PBM binding z-score [13]: 0.855
PBM binding z-score [14]: 1.05
PBM binding z-score [15]: 0.708
PBM binding z-score [16]: 0.6
PBM binding z-score [17]: 0.674
PBM binding z-score [18]: 0.689
PBM binding z-score [19]: 1.25
PBM binding z-score [20]: 0.677

TCTAGCAGGCCAGAGGGTCATTCAAGAGGTACGG
PBM binding z-score [1]: 1.45
PBM binding z-score [2]: 1.27
PBM binding z-score [3]: -0.353
PBM binding z-score [4]: 1.51
PBM binding z-score [5]: -1.01
PBM binding z-score [6]: 2.71
PBM binding z-score [7]: 1.54
PBM binding z-score [8]: 3.08
PBM binding z-score [9]: 2.26
PBM binding z-score [10]: 2.98
PBM binding z-score [11]: 0.912
PBM binding z-score [12]: 0.374
PBM binding z-score [13]: -1.21
PBM binding z-score [14]: -1.66
PBM binding z-score [15]: 0.751
PBM binding z-score [16]: 2.2
PBM binding z-score [17]: -0.364
PBM binding z-score [18]: 2.79
PBM binding z-score [19]: -0.545
PBM binding z-score [20]: 2.17

CCTTACGGTTCAAGGTTATAGCACGGGTGGTACG
PBM binding z-score [1]: 2.11
PBM binding z-score [2]: 1.96
PBM binding z-score [3]: 0.742
PBM binding z-score [4]: 1.66
PBM binding z-score [5]: 0.441
PBM binding z-score [6]: 2.53
PBM binding z-score [7]: 0.899
PBM binding z-score [8]: 1.18
PBM binding z-score [9]: 0.229
PBM binding z-score [10]: 0.767
PBM binding z-score [11]: -0.682
PBM binding z-score [12]: 0.211
PBM binding z-score [13]: 0.502
PBM binding z-score [14]: -0.14
PBM binding z-score [15]: 1.49
PBM binding z-score [16]: 2.28
PBM binding z-score [17]: 1.34
PBM binding z-score [18]: 2.24
PBM binding z-score [19]: 1.14
PBM binding z-score [20]: 1.73
